# Assay outcomes: PubChem, several laboratories
# HSF1 activator – increases HSF-1 driven luciferase reporter signal | activation, % at 9 µM | AID 504408 | NIH3T3-HGL HSF-1 luciferase reporter, MG132, 8 h; 100% = twice DMSO control signal | 300,000 tested, 1.7% active;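 active means mean replicate activation of at least 50% with a set share of replicates each reaching 50%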;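 further: 0% = median of the neutral control wells and 100% = twice that signal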
# AHR act – activators of human aryl hydrocarbon receptor; P35869; activation, % at 5 µM; AHR-responsive luciferase reporter cells, luminescence; 320,000 tested, 2.5% active; in the data active means activation above about 47%;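 further: 0% = vehicle wells and 100% = reference agonist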
# HSP90 refold inh – blocks HSP90-mediated luciferase refolding in reticulocyte lysate; AID 1789; 290,000 tested, 0.91% active; Rabbit reticulocyte lysate, luciferase refolding luminescence, 3 h; inhibition, % at 5.6 µM;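 active means inhibition above the screen-wide mean plus 3 SD, computed separately per campaign, cut at about 16% in these data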;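 further: 0% = DMSO wells and 100% = 60 µM geldanamycin wells; inhibitors lower the luminescence because luciferase stays unfolded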
# HSF1 inh – HSF1 inhibition; NIH3T3-HGL HSE-luciferase, MG132-induced, luminescence 8 h; active compounds read low; 300,000 tested, 0.77% active; activity change, negative = inhibition, % at 7.5 µM (by protocol);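 active means more than half of replicate wells show activity change below -50%, luminescence cut by over half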;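 further: luciferase reports HSF-1 transcriptional activity via heat shock element; 0% = median of DMSO wells and -100% = zero luminescence signal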
# NR0B1 inh – NR0B1 (DAX1) inhibition; P51843; HEK293 Gal4-DAX1 luciferase reporter, luminescence; inhibition, % at 6.75 µM; 340,000 tested, 0.99% active;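 active means inhibition above the mean over all tested compounds plus 3 SD, cut at about 4.2% in these data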;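 further: 0% = DAX1-transfected cells with DMSO and 100% = empty-vector control cells with DMSO; inhibition shows as a rise in luminescence from relieved DAX1 repression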
# Target sequence (P51843 207-470 limits assumed): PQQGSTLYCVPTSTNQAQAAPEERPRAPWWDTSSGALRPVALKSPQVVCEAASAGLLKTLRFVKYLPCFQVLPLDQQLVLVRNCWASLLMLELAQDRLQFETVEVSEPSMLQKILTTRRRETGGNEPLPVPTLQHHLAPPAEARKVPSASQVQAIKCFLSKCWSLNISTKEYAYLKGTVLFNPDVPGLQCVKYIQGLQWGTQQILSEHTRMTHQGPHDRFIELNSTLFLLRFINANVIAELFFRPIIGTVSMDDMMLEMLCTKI
# GAA850 FXN act – activators of GAA850 frataxin (FXN) promoter | HEK293 lucGAA850 FXN promoter luciferase reporter, 24 h; percent of 10 µM SAHA response | 360,000 tested, 0.56% active | activation, % at 6 µM;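 active means activation above the average of all compounds screened plus 3 SD, cutoff fixed separately per campaign, cut at about 7.5% in these data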;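 further: 0% = DMSO wells and 100% = 10 µM SAHA wells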
# The depositor's hits bear a star; x = no result given. Rows were chosen to be rich in hits. Some 5.9% of all compounds tested hit in one or more screens of this group.
SMILES,HSF1 activator,AHR act,HSP90 refold inh,HSF1 inh,NR0B1 inh,GAA850 FXN act
Cc1cc([N+](=O)[O-])ccc1NC(=O)c1sc2ncn(CC(=O)N3CCOCC3)c(=O)c2c1C,37.6,-1.1,-8.1,14.7,-0.5,0.7
CC1(C)NC(=O)N(CC(=O)OCC(=O)Nc2c(Br)cc([N+](=O)[O-])cc2Br)C1=O,x,x,x,x,-0.7,3.0
N#CCCn1c2ccccc2c2nc3ccccc3nc21,3.8,70.5*,4.4,0.6,0.9,6.1
C=CCn1c(SCc2cc([N+](=O)[O-])cc3c2OCOC3)nc2cc(C(=O)O)ccc2c1=O,63.3*,-1.2,3.4,28.8,-0.3,1.6
Cc1ccc(Oc2ccc(S(=O)(=O)N3CCOCC3)cc2C(N)=O)cc1C,13.6,-0.6,0.2,2.9,0.2,1.4
O=[N+]([O-])c1cc(-c2nc(-c3ccncc3)no2)ccc1Cl,-15.6,5.9,3.4,-13.7,-0.4,0.7
O=C(O)c1cccnc1C(=O)N1CCc2c([nH]c3ccccc23)C1C(F)(F)F (stereo not given),13.0,0.3,5.6,-1.3,x,-2.9
CN(C)CCN1CC(O)=C(c2nc3ccccc3s2)C1=N,0.3,6.5,2.1,-1.5,4.8*,3.0
N#CCC(=O)Nc1ccc(C(=O)OCC(=O)Nc2ccccc2Sc2ccccc2)cc1,63.3*,3.8,5.3,20.6,x,1.0
C(=C\c1nccc2c1[nH]c1ccccc12)/c1ccccc1,43.6,62.2*,-4.0,20.0,1.6,0.4
Cc1ccccc1C(=O)NN1CC(C(=O)OCc2ccc(Cl)c(Cl)c2)CC1=O (stereo not given),-5.5,1.6,0.1,-2.9,0.6,0.0
COc1nc(-c2ccccc2)ccc1-c1noc(COc2ccccc2)n1,-73.6,9.5,-3.2,-68.3*,0.1,3.0
O=C(Nc1c2c(nn1-c1ccccc1)CS(=O)(=O)C2)c1ccc2c(c1)OCO2,0.9,6.1,4.1,-0.5,-0.4,0.6
Fc1cccc(Cl)c1CSC1=NCCS1,10.4,-1.4,0.1,10.0,0.0,-1.0
CCOC(=O)c1cc2c(c(CSc3nc4ccccc4c(=O)n3Cc3ccco3)c1)OCOC2,58.0*,0.6,-2.3,17.4,-0.4,2.0
COc1ccc(-n2nc(C(=O)NCC(=O)N3CCOCC3)c3ccccc3c2=O)cc1Cl,56.2*,1.3,-0.3,13.1,1.0,1.6
Cc1nnc(N/N=C/c2cccc(OCc3ccc(Cl)c(Cl)c3)c2)n1N,128.5*,33.2,8.1,83.4,-2.9,2.2
COc1ccc(-c2nc(-c3ccccc3)c(-c3cc([N+](=O)[O-])ccc3C)[nH]2)cc1OC,-16.3,12.2,6.5,-10.0,0.4,-0.2
COc1ccc(Cl)cc1C(=O)O/N=C(\N)c1ccncc1,-6.5,32.2,3.8,8.2,0.4,4.6
CCCCn1c(N)c(N(CCOC)C(=O)CSCc2ccc(C)cc2)c(=O)[nH]c1=O,-14.3,0.7,x,-4.8,-0.1,1.3
O=C1CNC(=S)N1c1nc(-c2ccccc2)cs1,51.6*,18.4,-3.0,26.4,0.5,3.3
C=CCOc1ccn(C)c(=O)n1,-63.9,5.8,-0.6,-54.5*,1.2,-0.7
C[C@]1(CC/C(=C/CO)CO)[C@H](C=O)CC[C@@]23COC(=O)C2=CCC[C@@H]31,x,x,x,x,x,-1.3
Cc1cc(-c2ccc(C(C)C)c(S(=O)(=O)NCCN3CCC(C)CC3)c2)on1,66.7*,5.9,1.5,15.0,0.5,-0.6
Cc1ccc(NC2c3ncccc3C(=O)N2C2CCCCC2)cc1 (stereo not given),66.7*,-1.8,4.8,33.7,-1.2,-1.8
SMILES,HSF1 activator,AHR act,HSP90 refold inh,HSF1 inh,NR0B1 inh,GAA850 FXN act
CC1CCc2c(sc(NC(=O)/C=C/c3cccs3)c2C(=O)O)C1 (stereo not given),-23.7,8.2,-5.9,-5.0,1.5,-5.2
CC1=NN(c2ccccc2)C(=O)C1N=Nc1ccc(S(N)(=O)=O)cc1 (stereo not given),-80.3,26.5,7.9,-77.6*,-1.6,0.9
Cc1ccsc1/C=N/n1c(-c2cccnc2)n[nH]c1=S,-4.8,60.2*,2.1,-2.2,2.3,0.2
O=C(CSc1ccc2nnc(-c3ccc(F)cc3)n2n1)NCC1CCCO1 (stereo not given),0.1,-0.4,-2.2,4.5,-0.7,-2.8
Cc1cccc(N2CCN(C(=O)CNC(=O)c3cccc([N+](=O)[O-])c3)CC2)c1C,7.0,-3.1,-3.6,-5.3,-2.1,-1.2
CCCC(CCC)C(=O)Nc1ccc2c(c1)N(C(=O)CCN1CCN(C)CC1)c1ccccc1CC2,-67.8,-0.2,1.9,-62.6*,-1.6,-0.3
O=C(CSc1nc(C(F)(F)F)cc(=O)[nH]1)NCc1ccc2c(c1)OCO2,-4.2,-1.4,x,-5.8,-0.2,-0.6
CCCCc1ccc(S(=O)(=O)NC(=O)C2(C)CCN2C(=O)C/C=C/c2ccccc2)cc1 (stereo not given),x,x,x,x,x,0.2
CCOC(=O)c1[nH]cnc1N=Nc1c(O)ccc2ccccc12,-23.2,6.3,-1.7,-17.2,-0.9,0.6
COc1ccc(/C=C/C(=O)Oc2ccc(C)c(C)c2)cc1OC,22.5,-0.5,0.8,4.1,0.9,3.6
CC1(C(=O)Nc2nccs2)CCN1C(=O)CC(c1ccccc1)c1ccccc1 (stereo not given),x,x,x,x,x,-2.5
O=C(CSc1cccs1)Nc1cccc2ccccc12,62.7*,6.7,4.1,23.9,0.7,7.6
COc1cc(NC(=O)c2ccccc2-c2ccccc2)cc(OC)c1,3.2,47.8*,2.5,7.4,-1.4,-4.1
CCCCc1cc(=O)oc2cc(C)cc(OCC(=O)Nc3cccnc3)c12,8.0,51.2*,-2.3,-4.8,-0.3,-4.6
Cc1ccc([N+](=O)[O-])cc1S(=O)(=O)Nc1ccc(C(=O)NCc2ccccn2)cc1,-1.7,4.1,x,-4.2,0.0,2.4
C=CCOc1ccc(/C=N/N2C(=O)C(CC(=O)Nc3ccc(F)cc3F)SC2=NC)cc1 (stereo not given),53.9*,22.7,-4.2,29.5,0.6,3.8
Cc1ccc(C)c(N2CCN(S(=O)(=O)c3cc4c(cc3Cl)NC(=O)CO4)CC2)c1,16.4,-0.6,3.0,8.1,1.9,-1.0
Cc1oc2cc(O)ccc2c(=O)c1-c1cnn(-c2ccccc2)c1,-1.0,-6.0,-0.8,13.9,0.1,0.9
Nc1cc(N)cc(-c2nc3ccccc3o2)c1,-0.3,72.4*,x,1.5,2.0,-3.5
CCCC(=O)Nc1cc(Cl)ccc1C,-41.9,1.3,0.3,-26.3,6.5*,-1.3
COc1cccc(C2c3c(oc4ccccc4c3=O)C(=O)N2CCCN(C)C)c1OC (stereo not given),65.6*,1.2,2.5,36.3,-0.8,1.5
CN1C(=O)N(CC(=O)N2CCN(S(=O)(=O)Cc3ccccc3)CC2)C(=O)C12CCCCC2,x,x,x,x,-1.0,1.8
O=C(/C=C/c1ccc2c(c1)S(=O)(=O)N(Cc1ccccc1)[C@H]2CC(=O)N1CCOCC1)N1CCOCC1,x,0.4,x,x,0.6,1.9
O=C(COC(=O)c1c[nH]c2ccccc12)Nc1cccc(F)c1,x,19.3,x,x,-1.1,3.1
O=[N+]([O-])c1ccc(/C=N/n2c(-c3cccnc3)n[nH]c2=S)cc1,18.4,4.0,-0.6,-7.5,-0.1,0.2
